Laboratory results reported in PubChem BioAssay.
The source made the active and inactive calls. Unless noted, how the calls were made is not given here.

Legend:
[1] = resazurin metabolic signal in HepG2 cells – cell-based, resazurin fluorescence, 24 h, PK04 Diversity Set, profiling panel (AID 1172); conditions: HepG2 viability, higher = more signal
[2] = budding yeast growth changes without added modifier – OD600, strain BY4716, 24 h, basal condition, primary screen (AID 1173); conditions: S. cerevisiae BY4716 growth, OD600, 24 h; higher = more signal, called active from +8 up or from −8 down
[3] = viability profiling in MM1S myeloma cells – cell-based, resazurin fluorescence, basal, 24 h, PK04 Diversity Set, profiling panel (AID 1174); conditions: higher = more signal, called active from +8 up or from −8 down;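 further: MM1S multiple myeloma cell line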
[4] = biological target: Dihydroorotate dehydrogenase (quinone), mitochondrial (Plasmodium falciparum (isolate 3D7)) (UniProt Q08210); assay: inhibition of P. falciparum DHODH – biochemical, C-terminal His tag, absorbance 600 nm, primary screen (AID 1175); conditions: PfDHODH enzyme, DCIP absorbance 600 nm; higher = more signal, called active from +8 up or from −8 down;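 further: recombinant parasite enzyme with a five histidine tag at its C terminus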
Dihydroorotate dehydrogenase (quinone), mitochondrial (Plasmodium falciparum (isolate 3D7)), sequence (Q08210 whole entry, looked up): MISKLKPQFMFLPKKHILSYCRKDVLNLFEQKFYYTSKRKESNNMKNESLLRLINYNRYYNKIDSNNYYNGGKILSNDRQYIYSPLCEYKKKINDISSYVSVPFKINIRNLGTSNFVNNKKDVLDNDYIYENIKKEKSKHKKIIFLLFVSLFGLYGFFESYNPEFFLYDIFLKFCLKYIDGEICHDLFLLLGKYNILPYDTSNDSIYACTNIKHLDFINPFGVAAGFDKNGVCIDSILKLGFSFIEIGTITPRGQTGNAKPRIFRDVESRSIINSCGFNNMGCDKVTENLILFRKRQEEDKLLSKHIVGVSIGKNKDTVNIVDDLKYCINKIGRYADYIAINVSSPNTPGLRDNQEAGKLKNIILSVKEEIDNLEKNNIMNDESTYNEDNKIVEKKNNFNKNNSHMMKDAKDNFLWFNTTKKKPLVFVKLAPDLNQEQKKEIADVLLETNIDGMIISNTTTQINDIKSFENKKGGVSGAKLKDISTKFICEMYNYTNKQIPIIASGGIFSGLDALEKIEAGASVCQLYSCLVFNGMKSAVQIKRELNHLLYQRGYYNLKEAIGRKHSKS

[5] = inhibition of PAO1 biofilm formation – strain PAO1, LB-PBS medium, absorbance 600 nm, primary screen (AID 1176); conditions: P. aeruginosa PAO1 growth/biofilm, A600, 12 h; higher = more signal
[6] = growth modulation of vineyard yeast isolate – strain RM11-1a, OD600, basal, 24 h, primary screen (AID 1177);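 further: cultures grown under basal conditions with no added stressor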; conditions: S. cerevisiae RM11-1a growth, OD600, 24 h; higher = more signal, called active from +8 up or from −8 down
[7] = growth of efflux-deficient E. coli DRC39 – strain DRC39, OD650, 24 h, E. coli filamentation inducers, primary screen (AID 1178);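 further: growth measured as culture turbidity by optical density at 650 nm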; conditions: E. coli DRC39 acrAB, higher = more signal, called active from +8 up or from −8 down
[8] = growth of efflux-deficient E. coli DRC39 – strain DRC39, OD650, 48 h, E. coli filamentation inducers, primary screen (AID 1179);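 further: screen aims at cell division blockers that make cells filament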; conditions: E. coli DRC39 delta-acrAB growth, higher = more signal, called active from +8 up or from −8 down
[9] = viability profiling in RPMI8226 myeloma cells – cell-based, resazurin fluorescence, basal, 24 h, PK04 Diversity Set, profiling panel (AID 1180); conditions: higher = more signal;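 further: RPMI8826 multiple myeloma cell line at 5000 cells per well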
[10] = biological target: E3 ubiquitin-protein ligase XIAP (Homo sapiens) (UniProt P98170); assay: small molecules binding XIAP protein – biophysical, small-molecule microarray, fluorescence 635 nm, primary screen (AID 1181); conditions: higher = more signal;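 further: score merges 667 nm emission and signal to noise over triplicate slides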
E3 ubiquitin-protein ligase XIAP (Homo sapiens), sequence (P98170 whole entry, looked up, the tested form may be a part): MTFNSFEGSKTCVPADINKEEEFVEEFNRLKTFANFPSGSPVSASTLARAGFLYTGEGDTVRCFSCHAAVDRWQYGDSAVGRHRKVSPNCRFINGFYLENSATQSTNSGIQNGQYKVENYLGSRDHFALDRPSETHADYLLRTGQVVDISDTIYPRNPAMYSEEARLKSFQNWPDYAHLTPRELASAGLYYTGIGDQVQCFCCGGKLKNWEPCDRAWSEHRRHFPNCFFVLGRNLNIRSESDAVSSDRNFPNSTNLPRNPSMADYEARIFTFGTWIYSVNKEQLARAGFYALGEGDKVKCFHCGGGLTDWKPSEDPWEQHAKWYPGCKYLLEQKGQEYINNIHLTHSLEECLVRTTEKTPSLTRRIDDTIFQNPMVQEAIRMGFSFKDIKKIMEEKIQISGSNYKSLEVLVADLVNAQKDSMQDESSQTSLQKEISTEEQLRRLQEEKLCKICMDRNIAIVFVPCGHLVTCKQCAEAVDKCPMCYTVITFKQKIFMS

[11] = tested on: XIP peptide (Xip251-270) binding; assay: XIP fragment 251-270 binding compounds – biochemical, small-molecule microarray, fluorescence 635/667 nm, 0.1 µg/mL protein, primary screen (AID 1182); conditions: fluorescent protein binding, 635 nm, higher = more signal, called active from +8 up or from −8 down
[12] = tested on: XIP peptide (Xip251-270); assay: compounds binding XIP fragment 251-270 – biochemical, small-molecule microarray, fluorescence 635/667 nm, 0.5 µg/mL protein, primary screen (AID 1183); conditions: fluorescence 635 nm, higher = more signal
[13] = blood-stage malaria parasite viability loss – strain 3D7, DAPI fluorescence, 100 nL, primary screen (AID 1184);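 further: parasites grown inside human red blood cells in medium with human serum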; conditions: P. falciparum 3D7 growth, 3 d, higher = more signal
[14] = biological target: Homeobox protein Hox-A13 (Mus musculus) (UniProt Q62424); assay: disruptors of Hoxa13 oligonucleotide interaction – biochemical, fluorescence polarization, labeled oligonucleotide, primary screen (AID 1185); conditions: Hoxa13:DNA binding, 15 min, higher = more signal, called active from +8 up or from −8 down
Homeobox protein Hox-A13 (Mus musculus), sequence (Q62424 whole entry, looked up): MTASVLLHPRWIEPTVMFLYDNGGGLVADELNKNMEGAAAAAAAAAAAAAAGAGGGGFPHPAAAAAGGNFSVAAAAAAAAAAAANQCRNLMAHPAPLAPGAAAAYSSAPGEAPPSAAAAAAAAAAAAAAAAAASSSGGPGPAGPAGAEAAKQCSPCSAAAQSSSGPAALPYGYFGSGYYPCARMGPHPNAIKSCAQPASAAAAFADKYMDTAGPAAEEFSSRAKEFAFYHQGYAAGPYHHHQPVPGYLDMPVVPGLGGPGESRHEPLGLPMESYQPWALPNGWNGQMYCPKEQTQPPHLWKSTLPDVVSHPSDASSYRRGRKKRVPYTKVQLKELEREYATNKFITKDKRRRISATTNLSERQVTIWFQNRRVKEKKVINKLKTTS

Structure (SMILES) | z-score [1] | z-score [2] | z-score [3] | composite z-score [4] | z-score [5] | z-score [6] | z-score [7] | z-score [8] | z-score [9] | composite z-score [10] | composite z-score [11] | composite z-score [12] | z-score [13] | z-score [14]
COc1ccc(COC(=O)NN=C2C[C@@H](O)[C@@H](O)[C@@H]3[C@@H]4C(=O)N(c5ccc(F)cc5F)C(=O)[C@@H]4CC[C@H]23)cc1 | -0.238 | -0.291 (inactive) | 0.317 (inactive) | 0.0067 (inactive) | 0.307 (inactive) | -0.461 (inactive) | -0.0692 (inactive) | 0.138 (inactive) | 0.643 | 0.0674 | 0.051 (inactive) | 0.393 | -1.93 | -6.79 (inactive)
C#CCCCON=C1C[C@@H](O)[C@@H](O)[C@@H]2[C@@H]3C(=O)N(CC)C(=O)[C@@H]3CC[C@@H]12 | -0.245 | 0.961 (inactive) | -0.529 (inactive) | -0.367 (inactive) | 0.07 (inactive) | 0.375 (inactive) | 0.0322 (inactive) | -0.569 (inactive) | -0.244 | -0.0473 | 0.901 (inactive) | 0.555 | -0.0961 | -0.918 (inactive)
COc1cc(O)c(C(=O)C=Cc2ccc3c(c2)OCO3)c(OC)c1 | 0.0215 | 1.12 (inactive) | -0.307 (inactive) | 1.06 (inactive) | 1.2 (inactive) | 2.31 (inactive) | -0.45 (inactive) | -1.04 (inactive) | -0.144 | 0.215 | -0.156 (inactive) | -0.218 | -0.973 | -0.978 (inactive)
CCOC(=O)[C@H](CC(C)C)NC(=O)CCC1CC(OC(=O)NCc2ccc3c(c2)OCO3)CC2(CCCC(COC(=O)NCC3CCCCC3)O2)O1 (some centres undefined) | 0.471 | 0.105 (inactive) | 1.4 (inactive) | -0.19 (inactive) | -0.0326 (inactive) | 0.494 (inactive) | 0.536 (inactive) | 0.0926 (inactive) | 1.32 | -0.0053 | 0.269 (inactive) | 0.0826 | -1.77 | -6.18 (inactive)
COC(=O)[C@H]1O[C@@H](c2c(OC)c(OC)c(C)c(OC)c2OC)[C@H](C)[C@@H](O)[C@H]1C | -0.617 | -0.615 (inactive) | -1.76 (inactive) | -0.0757 (inactive) | 0.417 (inactive) | 0.275 (inactive) | 0.968 (inactive) | 0.926 (inactive) | -0.456 | -0.13 | 0.498 (inactive) | 0.486 | 0.0136 | 0.6 (inactive)
COC(=O)[C@@H]1CC[C@H](C)[C@@H](c2ccc(C)cc2)N1C(=O)c1ccc(C=NOCC[C@@H]2C=C[C@H](OC(C)=O)[C@@H](COC(C)=O)O2)cc1 | -0.574 | 1.76 (inactive) | -0.761 (inactive) | 1.16 (inactive) | 0.888 (inactive) | 1.98 (inactive) | 0.667 (inactive) | -0.62 (inactive) | -0.337 | -0.291 | -0.425 (inactive) | 0.484 | -0.316 | -5.26 (inactive)
CCCNC(=O)OC[C@H]1O[C@H](c2ccccc2)C=C[C@@H]1Oc1ccc(OC)cc1 | -0.889 | -1.88 (inactive) | -1.06 (inactive) | 0.152 (inactive) | -0.115 (inactive) | -0.0966 (inactive) | 0.507 (inactive) | 0.342 (inactive) | -0.35 | -0.0629 | -0.174 (inactive) | 0.631 | 0.284 | -1.63 (inactive)
C[C@H](ON=C1[C@H]2CCn3c(=O)n(-c4ccccc4)c(=O)n3[C@H]2[C@H](O)[C@@H]2O[C@H]12)c1cn([C@H](CO)Cc2ccccc2)nn1 | -0.189 | -0.145 (inactive) | -0.489 (inactive) | -1.29 (inactive) | 0.0282 (inactive) | -1.09 (inactive) | 0.571 (inactive) | 0.223 (inactive) | -0.226 | -0.106 | 2.76 (inactive) | 0.238 | 0.0242 | -3.02 (inactive)
Cc1cc2c(c(=O)o1)[C@@H](O)[C@H]1O[C@H]1C2=O | -0.721 | -0.582 (inactive) | 0.166 (inactive) | 0.664 (inactive) | -0.67 (inactive) | 0.322 (inactive) | -0.729 (inactive) | -1.26 (inactive) | -0.535 | 0.13 | -0.483 (inactive) | 0.274 | -0.807 | -1.3 (inactive)
CCOC(=O)[C@H](Cc1ccccc1)NC(=O)CCC1CC(OC(=O)NCCc2ccc(F)cc2)CC2(CCCC(COC(=O)NCCCN3CCCC3=O)O2)O1 (some centres undefined) | -0.0038 | -0.196 (inactive) | 0.374 (inactive) | -1.73 (inactive) | 0.781 (inactive) | -1.25 (inactive) | -0.198 (inactive) | -0.926 (inactive) | 0.898 | -0.0622 | 0.414 (inactive) | 0.701 | -1.6 | -2.25 (inactive)
COC(=O)CC=C[C@H](C)[C@@H](OCc1cccc(Br)c1)[C@@H](C)[C@H](OC)C1CCCCC1 | -0.363 | -0.949 (inactive) | 0.0742 (inactive) | -0.498 (inactive) | -1.16 (inactive) | 0.161 (inactive) | 0.474 (inactive) | -0.596 (inactive) | -0.171 | -0.318 | 0.685 (inactive) | 0.768 | 0.536 | 0.0373 (inactive)
O=C1CCCC=C1C(O)CCOC(c1ccccc1)(c1ccccc1)c1ccccc1 (centres undefined) | 0.0714 | -0.529 (inactive) | 0.0795 (inactive) | 0.466 (inactive) | 0.368 (inactive) | 1.25 (inactive) | 0.0368 (inactive) | -0.356 (inactive) | -0.193 | 0.412 | -0.0848 (inactive) | -0.364 | -1.1 | -4.61 (inactive)
CC(C)CON=C1C[C@@H](O)[C@@H](O)[C@@H]2[C@@H]3C(=O)N(C4CCCCC4)C(=O)[C@@H]3CC[C@H]12 | -0.451 | -0.197 (inactive) | -0.143 (inactive) | 0.603 (inactive) | -0.118 (inactive) | -0.207 (inactive) | -0.651 (inactive) | 0.272 (inactive) | -0.365 | 0.224 | 0.273 (inactive) | 0.793 | -0.0504 | 0.866 (inactive)
CCOC(=O)NN=C1C[C@@H](O)[C@@H](O)[C@@H]2[C@@H]3C(=O)N(Cc4ccccc4)C(=O)[C@@H]3CC[C@H]12 | 1.16 | -0.892 (inactive) | 1.41 (inactive) | -0.451 (inactive) | 0.483 (inactive) | -1.1 (inactive) | -0.077 (inactive) | 0.495 (inactive) | 1.89 | -0.27 | -0.405 (inactive) | 0.0213 | -0.179 | -1.48 (inactive)
CO[C@@H]1COC(=O)CC=C[C@@H](C)[C@@H]2C=C[C@H](O)[C@@H](COC(=O)CC=C[C@H]1C)O2 | 0.807 | -1.65 (inactive) | 0.992 (inactive) | -0.0239 (inactive) | 0.765 (inactive) | -0.72 (inactive) | 0.619 (inactive) | 0.799 (inactive) | 0.366 | 0.0177 | 0.0592 (inactive) | 0.853 | 0.338 | -2.1 (inactive)
CCOC(=O)[C@H](Cc1ccccc1)NC(=O)CCC1CC(OC(=O)NCCc2ccc(F)cc2)CC2(CCCC(COC(=O)NCCc3ccccc3OC)O2)O1 (some centres undefined) | -0.0425 | 0.456 (inactive) | -0.288 (inactive) | -0.732 (inactive) | 0.626 (inactive) | 0.476 (inactive) | -0.0222 (inactive) | -1.19 (inactive) | 0.0228 | -0.0796 | -0.157 (inactive) | 0.525 | -1.94 | -2.27 (inactive)
CC1O[C@H]2C3=C(C(=O)[C@@H]4O[C@@H]4[C@H]3O)[C@@H]1C1[C@@H](C)OC=C3[C@H](O)C4O[C@@H]4C(=NOCc4ccccc4)[C@]312 (some centres undefined) | -1.04 | -0.456 (inactive) | -4.85 (inactive) | 0.0953 (inactive) | -0.364 (inactive) | 0.543 (inactive) | 0.158 (inactive) | -0.123 (inactive) | -2.84 | 0.215 | -0.319 (inactive) | 0.563 | -0.352 | -1.93 (inactive)
CO[C@@H]1COC(=O)[C@@H](C)COC(=O)[C@@H](C)NC(=O)CC=C[C@@H]1C | -0.373 | -0.792 (inactive) | 1.2 (inactive) | -4.92 (inactive) | -0.136 (inactive) | -1.99 (inactive) | -0.98 (inactive) | -1.13 (inactive) | 0.635 | -0.271 | 0.0875 (inactive) | 0.304 | -1.52 | -0.701 (inactive)
O=C1[C@H]2[C@H]3[C@H](O)[C@H](O)CC(=NOCc4ccccc4)[C@@H]3CC[C@H]2C(=O)N1c1ccc(F)cc1F | 0.0979 | -0.584 (inactive) | 0.253 (inactive) | -1.42 (inactive) | 0.86 (inactive) | -2.15 (inactive) | -0.018 (inactive) | -0.714 (inactive) | -1.19 | -0.0563 | -0.228 (inactive) | 0.0159 | -0.545 | 0.941 (inactive)
C[C@@H]1CC[C@H]2C(=O)O[C@@H](Cc3ccccc3)CN2[C@H]1c1ccc(Br)cc1 | 0.603 | -1.06 (inactive) | 0.656 (inactive) | 0.245 (inactive) | -0.491 (inactive) | 0.37 (inactive) | -0.402 (inactive) | -0.161 (inactive) | 0.0066 | 0.0871 | 0.128 (inactive) | 0.174 | 0.209 | -1.7 (inactive)
CO[C@@H]1COC(=O)[C@H](CCSC)NC(=O)CC=C[C@@H](C)COC(=O)CCC[C@H]1C | 1.09 | -0.509 (inactive) | -0.11 (inactive) | -0.555 (inactive) | -0.892 (inactive) | 0.0665 (inactive) | 0.104 (inactive) | 0.156 (inactive) | 0.53 | 0.871 | 1.2 (inactive) | 0.929 | -0.766 | -2.31 (inactive)
